Reference: PubChem BioAssay AID2314 (National Center for Advancing Translational Sciences (NCATS), 2010)
Several values for one entry are separate records, joined by “and”; a condition that tells them apart may be missing. Identical values can stand only once. Among all 300,000 compounds or so, about 37,000 (12%) were called active. No stated cut-off is given here; in the data, active means max response mostly above about 13% (no sharp cut-off); inactive means mostly below about 14%. The entries come from a sample that favours actives as a whole.

Test: Cycloheximide Counterscreen for Small Molecule Inhibitors of Shiga Toxin; further: read at 38.3 µM for the half of the compounds with a filed dose; 0% is about no effect
Details: cell reporter, cycloheximide protein synthesis inhibition counterscreen; stronger effect = higher value

| Structure (SMILES) | max response |
| --- | --- |
| O=C(Nc1ccc(F)cc1)C1CCCN(S(=O)(=O)c2ccc(-n3cnnn3)cc2)C1 (stereo not drawn) | -0.989% (inactive) |
| O=C(Nc1ccc(C(=O)N2CCCCC2)cc1)c1cccc([N+](=O)[O-])c1 | -4.06% (inactive) |
| COc1ccc(C(C(=O)NC2CCCCC2)N(C(=O)Cc2c[nH]c3ccccc23)c2ccccc2)cc1OC (stereo not drawn) | -2.16% (inactive) |
| Cc1cc(S(=O)(=O)N2CCOCC2)ccc1OCC(=O)N1CCOCC1 | 0.946% (inactive) |
| COc1cc(OC)c(OC)cc1/C=N/Nc1ncnc2c1[nH]c1ccc(C)cc12 | -3.15% (inactive) |
| CC(OC(=O)c1ccccc1N1C(=O)C2C3CCC(C3)C2C1=O)C(=O)c1ccccc1 (stereo not drawn) | -0.595% (inactive) |
| N#Cc1ccccc1S(=O)(=O)N1CCN(C(=O)c2cc(-c3ccccc3)nn2-c2ccccc2)CC1 | -0.928% (inactive) |
| COCC(C)NC(=O)c1ccc(Cl)c(Cl)c1 (stereo not drawn) | 0.894% (inactive) |
| Cc1ccc(NC(=O)c2ccn(C(=O)Nc3ccccc3)n2)c(C)c1 | 43.3% (active) |
| Cc1cc(C)cc(NC(=O)NCc2ccccn2)c1 | -2.88% (inactive) |
| COc1ccc(N=Cc2c(O)[nH]c3ccccc23)cc1OC | 43.7% (active) |
| Cc1nc2ccccc2c(-c2ccccc2)c1C(=O)c1ccccc1 | -4.4% (inactive) |
| CC(C)CCNC(=O)c1ccc2c(Cl)c3c(nc2c1)CCC3 | 48.4% (active) |
| CCc1ccc(N2CC(O)=C(c3nc4ccccc4c(=O)[nH]3)C2=N)cc1 | 4.62% (inactive) |
| COc1ccccc1Oc1nc(-c2cccnc2)nc2ccccc12 | 6.84% (inactive) |
| O=C(CCN1C(=O)[C@H]2CC=CC[C@H]2C1=O)NCc1nc(-c2ccccc2)no1 | 6.47% (inactive) |
| Cc1ccc(C(=O)c2ccc(N3CCN(C)CC3)c([N+](=O)[O-])c2)cc1 | 18.7% (active) |
| CC(C)c1ccc(NC(=S)NNc2ccc(Cl)c(C(=O)O)c2)cc1 | 38% (active) |
| NC(=O)c1c(NC(=O)CSc2nc(N)cc(=O)[nH]2)sc2c1CCCC2 | -0.688% (inactive) |
| COC(=O)c1cc(NC(=O)c2cccnc2)ccc1N1CCOCC1 | -2.96% (inactive) |
| COc1cc(SC#N)ccc1N=Cc1c(C)[nH]n(-c2ccc(C)cc2)c1=O | -1.77% (inactive) |
| O=C(c1ccco1)N1CCN(Cc2cccc(C(F)(F)F)c2)CC1 | -3.76% (inactive) |
| CC1=NN(c2ccc(Cl)c(C(=O)O)c2)C(=O)/C1=C/c1ccc(-c2ccccc2[N+](=O)[O-])o1 | -3.39% (inactive) |
| O=S(=O)(c1cccc(Cn2nnc(-c3ccc(F)cc3)n2)c1)N1CCOCC1 | -2.1% (inactive) |

| Structure (SMILES) | max response |
| --- | --- |
| O=C(NC(Cc1c[nH]c2ccccc12)C(=O)O)/C(=C/c1ccco1)NC(=O)c1ccccc1 (stereo not drawn) | 7.91% (inactive) |
| COc1cc(NC(=O)c2ccccc2NS(=O)(=O)c2ccc(Cl)s2)cc(OC)c1 | 7.35% (inactive) |
| COCc1c(N)c(C)nc(Cl)c1C#N | 14% (active) |
| COc1ccc(NC(=O)CCCC(=O)c2ccccc2)cc1 | 12% (inactive) |
| COC(=O)c1cc(NC2c3ccccc3C(=O)N2c2ccc(Cl)cn2)cc(C(=O)OC)c1 (stereo not drawn) | 13.7% (active) |
| CCN(C(=O)CN1CCN(Cc2ccccc2)CC1)c1c(N)n(Cc2ccccc2)c(=O)[nH]c1=O | -1.94% (inactive) |
| CCCC(=O)Nc1nnc(-c2ccccc2)o1 | -3.55% (inactive) |
| CC(=O)N1CCc2c(sc(NC(=O)CCS(=O)(=O)c3ccccc3)c2C#N)C1 | 6.75% (inactive) |
| O=C(O)CCCCc1nc2ccccc2s1 | 3.94% (inactive) |
| CC(=O)NS(=O)(=O)c1ccc2c(c1)Cc1cc(S(=O)(=O)NC(C)=O)ccc1-2 | -0.942% (inactive) |
| O=C(NCCCn1ccnc1)c1ccccc1F | 1.63% (inactive) |
| COC(=O)c1cccc([N+](=O)[O-])c1CS(=O)(=O)c1ccc(C)cc1 | 1.48% (inactive) |
| COc1ccc(NC(=O)COC(=O)c2ccc(NS(=O)(=O)/C=C/c3ccccc3)cc2)cc1 | 0.764% (inactive) |
| CN1C(=O)c2ccc(C(=O)Nc3ccc(Br)cn3)cc2C1=O | 1.67% (inactive) |
| CCCCn1ccnc1C(=O)c1cccc(S(=O)(=O)N2c3ccccc3CC2C)c1 (stereo not drawn) | -2.53% (inactive) |
| COc1ccc(NC(=O)C2CCN(S(=O)(=O)c3ccc4[nH]c(=O)oc4c3)CC2)c(OC)c1 | -1.11% (inactive) |
| COc1ccccc1-c1c(C)nn2c(C)c(C(C)=O)cnc12 | -2.56% (inactive) |
| COc1ccc(C(=O)NC(C)CCc2ccccc2)c(OC)c1 (stereo not drawn) | 25.4% (active) |
| CCOc1ccc(C(=O)Nc2nccs2)cc1[N+](=O)[O-] | 28.1% (active) |
| CSC(=S)N/N=C/c1c[nH]c2ccccc12 | 19.8% (active) |
| Cc1ccc2c(CSc3nncs3)cc(=O)oc2c1 | 26.8% (active) |
| CC1CCCN(CC(=O)Nc2cc(Cl)ccc2Oc2ccccc2)C1 (stereo not drawn) | 8.16% (inactive) |
| COC(=O)c1ccc(COc2ccc(C#N)cc2)o1 | 0.875% (inactive) |
| COc1cc(C(=O)N/C(=C\c2cn(C)c3ccccc23)C(=O)N2CCOCC2)cc(OC)c1OC | -5.05% (inactive) |

| Structure (SMILES) | max response |
| --- | --- |
| CCCc1cc(=O)n2[nH]c(C)c(-c3ccc(Cl)cc3)c2n1 | -2.56% (inactive) |
| CCCCCCOc1ccc(OC(=O)c2cccnc2)cc1 | 14.6% (inactive) |
| CC(=O)N1C(=O)C2(Nc3ccccc3N2)c2ccccc21 | -2.2% (inactive) |
| O=C(Nc1ccccc1F)c1ccc2c(c1)OCO2 | 41.4% (active) |
| O=C1c2ccccc2C(=O)C1c1ccccc1F | -5.87% (inactive) |
| Cc1cccc(NC(=O)c2nc[nH]c2C(=O)NCC(=O)OCc2ccccc2)c1 | 1.03% (inactive) |
| CCOC(CNC(=O)C1CCN(S(=O)(=O)c2ccc3nc4c(c(C(=O)O)c3c2)CC(C)CC4)CC1)OCC (stereo not drawn) | -3.45% (inactive) |
| CC(=O)c1ccccc1OCc1ccc(C(=O)c2ccccc2)cc1 | 2.75% (inactive) |
| COc1cc(/C=C2\C(=N)N3N=C(CC(=O)N4CCOCC4)SC3=NC2=O)cc(OC)c1OC | -8.71% (inactive) |
| O=c1c2ccccc2nc(/C=C/c2ccco2)n1-c1ccccc1O | 24.2% (active) |
| Cc1ccc(Oc2cc(NC(=O)CCCn3nc(C)c([N+](=O)[O-])c3C)cc([N+](=O)[O-])c2)cc1 | 6.56% (inactive) |
| COc1ccc(/C=C2\N=C3CCCN3C2=O)cc1 | 39.3% (active) |
| COc1cccc(C(=O)c2sc3nc(-c4ccccc4)cc(C(F)(F)F)c3c2N)c1 | 10.5% (inactive) |
| CCCn1c(C(O)c2ccc(OCC)cc2)nc2ccccc21 (stereo not drawn) | -3.7% (inactive) |
| C=C(C)C1CC=C(C)/C(=N\NC(=O)CNc2ccccc2OC)C1 (stereo not drawn) | -1.85% (inactive) |
| CSCCC(NS(=O)(=O)c1ccc(C)cc1)C(=O)NCCc1c[nH]c2ccccc12 (stereo not drawn) | -3.49% (inactive) |
| O=C(CN1CCN(S(=O)(=O)c2ccc(F)cc2)CC1)NC1CC1 | 1.9% (inactive) |
| O=C(COc1ccc(Cl)cc1)NCCS(=O)(=O)N1CCN(c2ccc(F)cc2)CC1 | -2.81% (inactive) |
| Cc1ccc(Cn2c(C)c3cnn(CC(=O)NCc4ccccn4)c(=O)c3c2C)cc1 | -3.46% (inactive) |
| COc1cccc2sc(N(CCCN(C)C)C(=O)C(c3ccccc3)c3ccccc3)nc12 | -11.2% (inactive) |
| O=C(CC1C(=O)NCCN1Cc1ccc(-c2ccccc2)cc1)NCC1CCOCC1 (stereo not drawn) | -0.46% (inactive) |
| O=C1NC(=O)C2C1C(c1ccc([N+](=O)[O-])cc1)=NN2Cc1ccccc1 (stereo not drawn) | -2.84% (inactive) |
| CCN1C(=NCc2ccc(OC)cc2)N[C@@H](CCc2ccccc2)[C@H](C(=O)NCc2ccc(OC)cc2)[C@H]1C | -3.38% (inactive) and 1.66% (inactive) |
| CC(=O)c1c(O)cc2n(c1=O)-c1ccc(Cl)cc1C2(C)C | -1.91% (inactive) |

| Structure (SMILES) | max response |
| --- | --- |
| COc1c(Cl)cc(C(=O)Nc2ccc(Cl)cn2)cc1Cl | 11.7% (inactive) |
| NC(=O)COc1ccc(NC(=O)c2ccccc2-c2ccccc2)cc1 | -2.28% (inactive) |
| O=C(O)C1CCCN1S(=O)(=O)c1ccc(Br)cc1 (stereo not drawn) | -3.32% (inactive) |
| O=C(O)c1cc(S(=O)(=O)N(Cc2ccccc2)c2ccccc2)ccc1Cl | -0.844% (inactive) |
| COc1ccccc1Oc1ccc(S(=O)(=O)Nc2cccnc2)cc1 | -1.76% (inactive) |
| O=C(Nc1nc2c(F)cc(F)cc2s1)C1COc2ccccc2O1 (stereo not drawn) | 24.7% (active) |
| COCCNc1nc(N)c([N+](=O)[O-])c(N2CCCCCC2)n1 | 3.03% (inactive) |
| CCc1ccc(-c2nn(-c3ccccc3)cc2CSC(=N)N)cc1 | -12.4% (inactive) |
| CCOC(=O)N1CCN(Cc2nc(N)nc(Nc3ccc(C)cc3)n2)CC1 | 5.78% (inactive) |
| Cc1cc(C)nc(NNC2=CC(=O)CC(C)(C)C2)n1 | 2.37% (inactive) |
| Cc1cc(OC(=O)c2ccccc2Cl)ccc1N1C(=O)CCC1=O | 43.6% (active) |
| CCc1ccc(OCC(=O)OC(C)C(=O)NC2CC2)cc1 (stereo not drawn) | -3.17% (inactive) |
| CC(=O)c1cc(C#N)c(SCC(=O)C(C)(C)C)nc1C | 55.2% (active) |
| O=C(NCCCN1CCOCC1)C1CCCN(S(=O)(=O)N2CCCCC2)C1 (stereo not drawn) | 7.19% (inactive) |
| CCOC(=O)/C(C#N)=C/c1ccc(N2CCCCC2)cc1 | 40.9% (active) |
| CC(NC(=O)COC(=O)C1CCN(S(=O)(=O)c2ccccc2C(F)(F)F)CC1)c1ccccc1 (stereo not drawn) | -0.765% (inactive) |
| CNC(=O)C1CCN(S(=O)(=O)c2c(C)noc2/C=C/c2cccc(C)c2)CC1 | -3.52% (inactive) |
| COc1ccc(N(CC(=O)NCC2CCCO2)C(=O)CCC(=O)Nc2nccs2)c(OC)c1 (stereo not drawn) | -4% (inactive) |
| O=C(COC(=O)CNC(=O)c1ccccc1F)NCC(F)(F)F | -1.02% (inactive) |
| COc1ccc(-c2oc(/N=C/N3CCCC3)c(C#N)c2-c2ccc(OC)cc2)cc1 | -5.61% (inactive) |
| COc1cc(Cl)c(C)cc1NC(=O)CSc1nnc(-c2ccco2)n1CC(C)C | -3.52% (inactive) |
